Source: PubChem BioAssay (Broad Institute)
An excerpt weighted towards active compounds, which were near 0.86% of everything screened.
A1 inh: blocks A1 activity; MEF A1-2A-BIM cells, caspase-Glo luminescence, 3 h; percent of clofoctol signal, DMSO as zero; caspase activation, % (concentration not given with the values); 21,000 compounds, 0.51% hits; AID 2241;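 active = most replicate scores above 10, or exactly half above 10 with mean activity above 10; inconclusive = mean activity below 10 while half the replicates exceed 10; inactive = most replicate scores below 10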;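 note: effector caspase 3 and 7 activity cleaving a DEVD luciferin substrate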
BJeLR viability: compounds reducing viability of BJeLR cells. 30,000 compounds, 0.64% hits. BJeLR fibroblasts viability, CellTiterGlo ATP luminescence, 48 h; HRASV12, hTERT and SV40 LT/ST transformed. viability loss activity score, % (test concentration not listed); in the data active = viability loss activity score above about 50%; inconclusive = no clear call, values can overlap the other calls; inactive = below about 35%;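 note: higher score means fewer live cells and less ATP luminescence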
The depositor's hits bear a star; u = inconclusive; x = no result given.

SMILES | A1 inh | BJeLR viability
O=C(Nc1cccc(-c2nnco2)c1)c1ccc(C(F)(F)F)cc1 | 0 | 2
O=C(/C=c1\[nH]/c(=C/c2ccc(F)cc2)c(=O)[nH]c1=O)c1ccccc1 | 12* | 70*
CCn1c(=NC(=O)CSCC(=O)Nc2cc(C)on2)sc2ccccc21 | x | -1
O=c1cc(N2CCOCC2)oc2c1ccc1ccccc12 | 2 | 4
CC(C)C[C@@H](NC(=O)OCC1c2ccccc2-c2ccccc21)C(=O)O | 0 | 6
CC(C)n1c2ccccc2c2nnc(SCCCC(=O)c3ccc(F)cc3)nc21 | -1 | 7
CC1=CC(C)(C)N(C(=O)Nc2ccc(C)cc2)c2ccccc21 | x | 3
C=C1C(=O)O[C@H]2C1[C@H](OC(=O)/C(C)=C/CO)C/C(C)=C\CC[C@@]1(CO)OC21 (stereo partly specified) | 0 | 2
O=C(Cn1ncc2c3ccccc3n(Cc3ccccc3)c2c1=O)NC1CC1 | -1 | 1
CCOC(=O)CSc1nncc(=O)[nH]1 | x | -1
O=C1Nc2ccccc2/C1=C/C(=O)c1ccc(Cl)cc1 | 65* | 65*
C=C1C(=O)O[C@H]2[C@H]1[C@@H](OC(=O)C(C)(O)C(C)Cl)C(OC(C)=O)/C(C(=O)OC)=C\CC[C@@]1(C)O[C@H]21 (stereo partly specified) | 2 | 85*
CC1=CC(C)(C)N(S(=O)(=O)c2ccc(C)cc2)c2ccccc21 | 1 | 57*
COC(=O)c1[nH]c2c(c1C)C(=O)CC(c1ccccc1)C2 (stereo unspecified) | x | 60*
CCC(C)[C@H]1C(=O)O[C@H](C(C)C)C(=O)N(C)[C@@H](C(C)C)C(=O)O[C@H](C(C)C)C(=O)N(C)[C@@H](C(C)C)C(=O)O[C@H](CC(C)C)C(=O)N1C (stereo partly specified) | 45* | 79*
Cc1ccc(NC(=S)N2CCC(Nc3nccc(C(F)(F)F)n3)CC2)c(C)c1 | x | 0
O=C1C(Nc2ccccc2)=CC(=O)c2ncccc21 | -1 | 69*
Cc1cccc(OCC(=O)Nc2ccccc2)c1 | -6 | -2
CCc1nc(N)nc(N)c1-c1ccc(Cl)cc1 | 0 | 77*
CNC[C@@H]1Oc2ccc(NC(=O)Nc3c(C)noc3C)cc2C(=O)N([C@@H](C)CO)C[C@@H]1C | 0 | 0
C/C=C(\C)C(=O)OC1C(OC(=O)/C=C(/C)CC(=O)O)C2(CO)C(O)CC3(C)C(=CCC4C5(C)CCC(OC6OC(C(=O)O)C(O)C(OC7OC(C)C(O)C(OC8OC(CO)C(O)C(O)C8O)C7O)C6O)C(C)(C)C5CCC43C)C2CC1(C)C (stereo unspecified) | -3 | 67*
CCCNC(=O)c1cc2c(s1)CS(=O)(=O)C2 | 1 | 0
O=C(Cc1ccccc1)NC1CCCCC1NC(=O)Cc1ccccc1 (stereo unspecified) | 1 | 0
CCOC(=O)c1cnc(N2CCOCC2)nc1N | -6 | 10
CC(C)n1c(/C=C/[C@H](O)C[C@H](O)CC(=O)O)c(-c2ccc(F)cc2)c2ccccc21 | 2 | 56*
SMILES | A1 inh | BJeLR viability
CCC(Sc1nc2cc3c(cc2c(=O)n1Cc1ccco1)OCO3)C(=O)Nc1ccccc1OC (stereo unspecified) | -1 | 7
O=C1CCCC(Cn2cncn2)C1 (stereo unspecified) | 1 | 5
C[C@H]1O[C@@H](O[C@H]2[C@@H](O)C[C@H](O[C@H]3[C@@H](O)C[C@H](O[C@H]4CC[C@@]5(C)[C@H](CC[C@@H]6[C@@H]5C[C@@H](O)[C@]5(C)[C@@H](C7=CC(=O)OC7)CC[C@]65O)C4)O[C@@H]3C)O[C@@H]2C)C[C@H](O)[C@@H]1O | 0 | 99*
O[C@H]1C=C2CCN3Cc4cc5c(cc4C(C23)[C@@H]1O)OCO5 (stereo partly specified) | 1 | 39
C=C1C(=O)O[C@H]2C1C[C@@H](OC(C)=O)[C@@]1(C)[C@@H](OC(C)=O)C[C@@H](OC(C)=O)C(=C)[C@H]21 (stereo partly specified) | -1 | 28
O=C(CN1C(=O)/C(=C/c2ccccc2)Sc2ccccc21)NC1CCCC1 | -1 | 20
O=C(CN1C(=O)C2C3C=CC(C3)C2C1=O)OCCCc1ccccc1 (stereo unspecified) | x | -1
C/C=C(/C)C(=O)O[C@H]1C=C(CO)C(=O)[C@H](OC(=O)/C(C)=C/CO)[C@H]1C(C)C | 3 | 81*
CCOC(=O)N1CCN(C(=O)c2cccn3c(=O)c4cc5ccccc5cc4nc23)CC1 | -1 | -5
CC(=O)N(CN1C(=O)c2ccccc2C1=O)c1ccccc1C | -1 | 9
COc1ccc(NC(=O)c2ccc3c(=O)n(Cc4ccco4)c(=S)[nH]c3c2)cc1OC | -1 | -4
COc1cc2ncnc(Nc3cccc(Br)c3)c2cc1OC | 3 | 2
COc1c(O[C@@H]2O[C@H](CO)[C@@H](O)[C@H](O)[C@H]2O)cc2c(c1OC)-c1ccc(SC)c(=O)cc1C(NC(C)=O)CC2 (stereo partly specified) | -1 | -5
Cc1noc(-c2ccccc2)c1NC(=O)N1CCOCC1 | 0 | 1
Cc1ccc(S(=O)(=O)N2CCN(C(=O)OC(C)C)CC2)cc1 | 1 | 6
CCCNC(=O)c1oc(=O)c2ccccc2c1-c1ccc(C)cc1 | x | 1
CC(C)(C)c1ccc(CSCc2nc3ccccc3[nH]2)cc1 | -1 | 7
COc1cc(/C=c2/sc3nc4ccccc4n3c2=O)cc(OC)c1O | x | -5
CC1CC(=O)c2c(ccc3c2C(=O)c2c(O[C@@H]4O[C@@H](C)[C@H](O)[C@@H](O)[C@H]4O)cccc2C3=O)C1 (stereo partly specified) | 1 | 5
COc1cccc(NC(=O)Cn2c(=O)c3cccn3c3ccccc32)c1 | 0 | -1
O=c1cc(N2CCOCC2)oc2c(-c3ccccc3)cccc12 | 11* | 5
COc1ccc(/C=c2/[nH]/c(=C\C(=O)c3ccccc3)c(=O)[nH]c2=O)cc1OC | 7 | 4
CCOc1ccc2nc(N3CCCCC3)sc2c1 | x | 14
CC(C)c1cc(C(=O)NCc2ccc(Cl)cc2)no1 | x | 2
C/C=C(/C)C(=O)O[C@H]1[C@H](OC(=O)/C(C)=C\C)[C@]2(CO)[C@H](O)C[C@]3(C)C(=CCC4[C@@]5(C)CC[C@H](OC6OC(C(=O)O)C(O)C(OC7OC(C)C(O)C(OC8OC(CO)C(O)C(O)C8O)C7O)C6O)C(C)(C)C5CC[C@]43C)[C@@H]2CC1(C)C (stereo partly specified) | -4 | 125*
SMILES | A1 inh | BJeLR viability
C[C@@H]1CN([C@H](C)CO)C(=O)c2cc(NS(=O)(=O)c3cccs3)ccc2O[C@H]1CN(C)C(=O)Nc1ccc(F)cc1 | 0 | 4
O=C(O)c1ccc(-c2nnc(-c3ccccc3Cl)o2)cc1 | -7 | 3
NS(=O)(=O)c1ccc(CCNC(=O)c2cccn3c(=O)c4cc5ccccc5cc4nc23)cc1 | 13* | 10
C=C1C(=O)O[C@@H]2C=C(C)[C@@H]3CC[C@@](C)(O)[C@@H]3C[C@H]12 | -1 | -12
COC(=O)Nc1nc2ccc(-c3n[nH]c(=O)c4ccccc34)cc2[nH]1 | 0 | 17
CCCCc1ccc2nc(NC(=O)OC)[nH]c2c1 | -2 | 66*
CC1(C)CC[C@@]2(C(=O)O[C@@H]3O[C@H](CO)[C@@H](O)[C@H](O)[C@H]3O)C(C1)C1=CCC3[C@@]4(C)CC[C@@H](O[C@@H]5O[C@H](CO)[C@@H](O)[C@H](O)[C@H]5O[C@@H]5O[C@H](CO)[C@@H](O)[C@H](O)[C@H]5O)C(C)(C)C4CC[C@@]3(C)[C@]1(C)C[C@H]2O (stereo partly specified) | 0 | -4
Cc1ccc(Cl)cc1N1CCN(C(=O)C2CCN(S(=O)(=O)c3cccs3)CC2)CC1 | x | 1
Nc1cccc(-c2cc3c(Oc4cccc(O)c4)ncnc3[nH]2)c1 | 23* | 21
CCOC(=O)c1cc(S(=O)(=O)NC(C)CC)cn1C (stereo unspecified) | 0 | -23
C[C@@H]1CN([C@H](C)CO)C(=O)c2cc(N(C)C)ccc2O[C@@H]1CN(C)Cc1ccc(C(=O)Nc2ccccc2N)cc1 | x | 54*
COc1ccccc1NC(=O)N1CCN(C(c2ccccc2)c2ccccc2)CC1 | x | 8
